Results filed as inconclusive are left out. Activity calls are given as the source filed them. The call rests on the fitted dose curve; in most records, active means well fitted inhibition curve with a large enough effect; inconclusive means small, poorly fitted or top-dose-only effect; inactive means flat fitted curve, though single readings scatter.
On the % scale 0 is the no-effect control and ±100 the full control effect; potency means the concentration at half of the fitted maximal effect.

The subject of the assay is HEK293. As to the kind of experiment: Cytotoxic Profiling of Annotated Libraries Using Quantitative High-Throughput Screening (AID 1296008). Further: nearly all actives have a fitted effect of over 60% in size. Conditions: Five cell lines viability, CellTiter-Glo ATP luminescence, 48-72 h; max response: stronger effect = lower value. In outline:
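Cells exposed to compounds for 48 or 72 hr at 37 degrees Celsius. Viability read as ATP-coupled luminescence with CellTiter-Glo after 10 min at room temperature.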
Take `O=C(Nc1ccc(S(=O)(=O)Nc2ccccc2Cl)c(Cl)c1)c1ccccn1`: the max response was -10.8% (inactive).
Same read-out and setting: next, `CC(C)[C@H]1CC[C@@]2(O)COC(=O)[C@H]2[C@@H]1/C=C(\CO)C(=O)O`: 2.97% (inactive).
On to `COc1cccc(-c2cc(NCc3ccc4c(c3)OCO4)nc(N)n2)c1`, for which the Potency was 0.184 µM (active).
Take `CC(C)=CCC/C(C)=C/CO[C@@H]1O[C@H](CO)[C@@H](OC(=O)/C=C/c2ccc(O)cc2)[C@H](O[C@@H]2O[C@@H](C)[C@H](O)[C@@H](O)[C@H]2O)[C@H]1O`: the max response was 1.83% (inactive).
Take `CCOc1ccc(NC(=S)N2CCC(C(O)(c3ccccc3)c3ccccc3)CC2)cc1`: the max response is -4.42% (inactive).
As for `CN(c1ccccc1CNc1nc(Nc2ccc3c(c2)CC(=O)N3)ncc1C(F)(F)F)S(C)(=O)=O`, the Potency is 2.31 µM (active).
As for `C[C@@H]1CCC2C(C)(C)[C@H](O)CC[C@]2(C)[C@@]12Cc1c(O)cc3c(c1O2)CNC3=O` (some centres undefined), the max response was -94.6% (inactive).
As to `C=C1C(OC(C)=O)CCC2(C)CC3(OC)OC(=O)C(C)=C3CC12` (centres undefined), the max response is -22.9% (inactive).
On the same count and under the same terms, next, `COc1cc2c3c(cc4ccccc4c3c1O)NC2=O`: -10.3% (inactive); `Cc1nc(C)c(-c2ccc(C3CCC(CC(=O)O)CC3)cc2)nc1C(N)=O` (centres undefined): -0.422% (inactive).
Same read-out and setting: next, `CC1(C)CCCC2(C)C1CC=C1C(=O)OC(O)C12O` (centres undefined): -21.2% (inactive); `CC(C)CCC1(O)C(=O)C(C)(C)C(O[C@@H]2O[C@H](CO)[C@@H](O)[C@H](O)[C@H]2O)C(C)(C)C1O` (some centres undefined): -13.9% (inactive).
For the compound `N[C@H]1Cc2ccccc2N(O)C1=O`, the Potency is 25.9 µM (active).
With `CC/C=C\CCO[C@@H]1O[C@H](CO[C@@H]2OC[C@H](O)[C@H](O)[C@H]2O)[C@@H](O)[C@H](O)[C@H]1O`, the call was inactive.

These data come from PubChem BioAssay (NCATS).
